# In the OligoGym collection:
# Molecular target: C8B
# Experiment: pooled miR-30 sensor sort-seq; sequence = guide strand
# Settings: shRNA
# Further: reference of the scale not given here.
row,Sequence,sensor-assay potency score (higher = more potent)
1,TAGTATGAGAGAATCGTTTGGT,0.49
2,TAACTCTCTGAAGGAACTCGTA,-1.02
3,TAAAACCAAAACTGAAACCAGA,-0.722
4,TAGCTTTCCACATTGTAGGGCT,0.376
5,TTGTCAGAGAAGTTGCACGGTT,-0.544
6,TTACACACCTTCCTGTCTGTGC,0.539
7,TAGGGCTTCCTAAACCTCGTGT,0.733
8,AACACAGTCTTCGACTTCCTTG,-0.726
9,TATTTTAAAACCAAAACTGAAA,-1.26
10,TTTATTTTAAACAGCTTGCATG,-0.469
11,TAAGAGTATAATCTCCTCTCTC,0.0444
12,TTTAGTATGAGAGAATCGTTTG,-0.791
13,TTGCCCTTGCATGAACTCCAGG,-1.15
14,TTAACTTTGATGATGGCTGGGT,0.335
15,TTGTTGACTGCATTTGACCCAA,-0.397
16,TTTGTCTTGTCTTACGTCTTCC,-0.213
17,TTCCTTCTGGAACTCCTCCAGT,-0.414
18,TTGACTTCCGCATGGTCTGTTG,-0.312
19,TAACACAGTCTTCGACTTCCTT,-0.392
20,TTTTAGTATGAGAGAATCGTTT,-0.743

# Molecular target: C8orf37
# Experiment: as above
# Settings: shRNA
row,Sequence,sensor-assay potency score (higher = more potent)
1,ATATTGTGCATAACATTGCTTT,-0.312
2,TTGCTTTGAGTTGATGAGGTAA,-0.541
3,TTGATGAGGTAAGATCAGCTAT,-0.469
4,TTATAATACATGATCTTCCTTA,0.582
5,TACATGATCTTCCTTAGTCCAT,-0.774
6,TTCTTCTTTATCAACTTTGCTT,-0.238
7,TAAGACTGTCAAGATCATCTTC,0.587
8,TTAATTTGTGAAATTCTGGCAT,0.766
9,TCTTCTTTATCAACTTTGCTTT,-0.627
10,TTAAATGTTTCTGTTGATCTGA,0.482
11,TAATTTGTGAAATTCTGGCATG,-0.39
12,TTTAACTGCTACAAGTTGGGGA,0.583

# Molecular target: C8orf86
# Experiment: as above
# Settings: shRNA
row,Sequence,sensor-assay potency score (higher = more potent)
1,TAATCAACTCCTCAGCTGGGAG,-1.02
2,TTTGTCTCTCTGTTCGCTGCTC,-0.0258
3,TTTGAAGAAACCACAGATGCGA,0.17
4,TCTTTGTCTCTCTGTTCGCTGC,-0.625
5,TAATTCAGGAGTTCTGGGCGGG,0.0945
6,TTGAAGAAACCACAGATGCGAG,-0.899
7,TTCTAATCAACTCCTCAGCTGG,-0.81
8,TTGGCTCTTTGGAACTGCCTGT,-0.109
